Here are results for 28 molecules from PubChem BioAssay.

This test can be described thus: HepG2 liver cancer cell viability effects, profiling panel, resazurin fluorescence, 24 h, PK04 Diversity Set (AID 1172). Also: test concentration not given here. Particulars: higher = more signal.
The molecule `Cc1ccc(S[C@]2(C(=O)NC(C)C)CC(=O)N(C(C)C)[C@@H]2c2ccc(CO)cc2I)cc1` came in with a z-score of 0.197.

Consider `C=C(/C(=C/C[C@@H](OC(C)=O)c1ccc(CO)o1)c1cc(C(=O)OC)ccc1OC)C(C)C`, for which the z-score was -0.0187.

With `COc1ccc(CCNC(=O)[C@@]2(Cc3ccccc3I)c3ccccc3C(=O)N(Cc3ccccc3Cl)[C@H]2c2ccc(CO)cc2)cc1`, the z-score is -0.0135.

Turning to `COCCCNC(=O)[C@@]1(Sc2ccc(C)cc2)CC(=O)N(Cc2ccccc2Cl)[C@@H]1c1ccc(CO)cc1I`, the z-score is 0.0727.

In the case of `COc1cc(C(O)C2C=CC3C(=O)N(Cc4ccccc4)C(=O)C3N2n2cnnc2)cc(OC)c1OC` (stereo not drawn), the z-score was 0.462.

As to `[N-]=[N+]=Nc1ccccc1C[C@]1(C(=O)NCc2ccccc2)COC(c2ccc(OCCCO)cc2)=N1`, the z-score was -0.85.

In the case of `Cc1ccc(S[C@]2(C(=O)NCc3ccccc3)CC(=O)N(Cc3cc(C(F)(F)F)cc(C(F)(F)F)c3)[C@@H]2c2ccc(CO)cc2I)cc1`, the z-score is 1.24.

The molecule `COc1cc2c(cc1OC)CN(C(=O)[C@@H]1[C@H]3C(=O)O[C@H](c4ccccc4)[C@H](c4ccccc4)N3[C@H](c3ccc(O)cc3)[C@@]13C(=O)Nc1ccc(C#CCCO)cc13)CC2` came in with a z-score of 0.0462.

Consider `Cc1ccccc1C(O)C1C=CC2C(=O)NC(=O)C2N1Nc1ccc(Cl)cc1Cl` (stereo not drawn), for which the z-score was -2.17.

Consider `C=CCC(OC(C)=O)[C@@H]1[C@@H](N(Cc2ccc(-c3cccc(C(F)(F)F)c3)o2)C(=O)c2ccc(C)cc2)c2cc(OCCCO)ccc2N1C(=O)Cc1ccc(OC)cc1` (stereo partly drawn), for which the z-score was found to be 0.91.

`COc1ccc([Si](C)(C)[C@@H]2[C@@H](CC(=O)N3Cc4ccccc4C[C@H]3CO)O[C@]3(C(=O)N(Cc4ccc(N5CCC5=O)cc4)c4ccccc43)[C@H]2C)cc1` gave a z-score of 0.353.

Regarding `Cc1ccc(S[C@]2(C(=O)NC(C)C)CC(=O)N(Cc3ccccc3Cl)[C@@H]2c2ccc(CO)cc2)cc1`, the z-score was -0.167.

On to `CCOC(=O)C[C@H]1[C@H](OC(=O)c2ccc(-c3ccccc3)cc2)[C@@H](NC(=O)CC(C)C)c2cc(OCCCO)ccc2N1C(=O)c1ccccc1`, for which the z-score was -0.6.

The molecule `C=C(C(=O)CC[C@H](OC(=O)c1ccccc1-c1ccccc1C(=O)O)c1ccccc1OCCO)C(C)C` gave a z-score of 0.0659.

For `COCCOC(=O)N1C(=O)[C@@]2(c3cc(C#CC4=CCCCC4)ccc31)[C@H](c1ccc(O)cc1)N1[C@H](c3ccccc3)[C@H](c3ccccc3)OC(=O)[C@H]1[C@@H]2C(=O)NC[C@H](O)c1ccccc1`, the z-score is -1.35.

As for `NC(=O)[C@H]1[C@@H]2C(=O)O[C@@H](c3ccccc3)[C@@H](c3ccccc3)N2[C@@H](c2ccc(O)cc2)[C@]12C(=O)Nc1ccc(C#CC3=CCCCC3)cc12`, the z-score was -0.111.

`CC1CC/C=C\[C@H]2OC34C=CCN(C(C)(C)C)C(=O)[C@H]3N(C(CO)C(C)C)C(=O)[C@@H]4C2C(=O)O1` (stereo partly drawn) had a z-score of -0.49.

For `O=C(NCCN1CCOCC1)[C@@H]1c2ccccc2C(=O)N(Cc2ccccc2)[C@H]1c1ccc(CO)cc1`, the z-score stood at 1.15.

As for `CC(C)CCC[C@@H](C)[C@H]1CC[C@@]2(C)C3=C(CC[C@]12C)[C@@]1(C)CC[C@H](OC(=O)c2ccccc2)C(C)(C)C1CC3` (stereo partly drawn), the z-score came out at 0.533.

In turn, `C[C@]1(C(=O)O)c2ccccc2C(=O)N(Cc2ccc(OC(F)(F)F)cc2)[C@H]1c1ccc(CO)cc1` had a z-score of 0.0448.

`C=CCNC(=O)[C@H]1[C@@H]2C(=O)O[C@@H](c3ccccc3)[C@@H](c3ccccc3)N2[C@@H](c2ccc(O)cc2)[C@]12C(=O)N(C(=O)OCCOC)c1ccc(C#CCC(C(=O)OC)C(=O)OC)cc12`: the z-score amounted to 0.238.

Take `CCCNC(=O)[C@@]1(Sc2ccc(C)cc2)CC(=O)N(C(C)C)[C@@H]1c1ccc(CO)cc1I`: the z-score was -0.202.

In the case of `COc1ccc([Si](C)(C)[C@H]2[C@H](CCO)O[C@@]3(C(=O)N(Cc4ccccc4)c4ccc(N5CCOC5=O)cc43)[C@@H]2C)cc1`, the z-score is -1.27.

The molecule `C=CC1c2cc(O)c(OC)cc2CCN1Cc1ccc([N+](=O)[O-])o1` (stereo not drawn) yielded a z-score of -0.362.

Turning to `CCCCC(=O)N(CCN1CCOCC1)[C@@H]1CC(C(=O)NCCO)=C[C@H](Oc2c(I)cc(CO)cc2OC)[C@H]1O`, the z-score was 0.246.

Regarding `C=C[C@@H](C)[C@@H](OC(=O)Nc1ccc(SC)cc1)c1ccc(OCCO)cc1`, the z-score stood at 0.627.

For the molecule `CC(C)C[C@@H]1NC(=O)CNC(=O)[C@@]23C(=O)N[C@@H](Cc4ccccc4)C2[C@H](C)[C@@]2(C)O[C@H]2C3/C=C/C/C=C\CNC1=O` (stereo partly drawn), the z-score amounted to 0.544.

`Cc1c(NC(=O)/C(C#N)=C/c2ccccc2Cl)c(=O)n(-c2ccccc2)n1C` had a z-score of 0.294.
